The values below come from PubChem BioAssay AID489018 (Southern Research Specialized Biocontainment Screening …, 2010).

Among all 2,300 compounds or so, about 350 (15%) were called active. The rule behind the calls is not given here. Only a sample is shown. Where a call stands in place of a potency, no number is given. Potency and affinity values are given separately.

A short description of the assay: HepG2 cell cytotoxicity, dose response, cytotoxicity control for non-replicating M. tuberculosis project (AID 489018).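 Note: HepG2 human liver cells.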 Particulars: series mostly up to 20 µM.
As to `COc1ccc(/C=N/Nc2cc(C)nc(-n3nc(C)cc3C)n2)c(OC)c1`, the call was inactive.
As for `CCOc1ccc(Nc2cc(C)nc(-n3nc(C)cc3C)n2)cc1`, the compound was classed as inactive.
The value for `Cc1cc(N2CCN(c3ccccc3)CC2)nc(-n2nc(C)cc2C)n1` was “inactive”; that for `Cc1cc(N2CCC(C)CC2)nc(-n2nc(C)cc2C)n1` was “inactive”; that for `Cc1ccc(NC(=O)ON=C2CCCC2)cc1` was “inactive”.
The value for `Cc1cc(NC(=O)C2CCCCC2)n(-c2nc3ccccc3[nH]2)n1` was “inactive”.
In the case of `O=C(OCn1nnc2ccccc2c1=O)c1cccs1` it was “inactive”; in that of `COc1cc(/C=N/NC(=O)c2ccncc2)ccc1OC(=O)c1cccc(F)c1`, “inactive”.
As to `O=C(NCCCN1CCOCC1)c1c(O)c2cc(Br)cc(Br)c2[nH]c1=O`, the call was inactive.
For the compound `CC(C)Cc1nnc(NC(=O)CCS(=O)(=O)c2ccc(Cl)cc2)s1`, the compound was classed as inactive.
The value for `C=CCNc1nnc(Sc2ncccc2[N+](=O)[O-])s1` was “inactive”; that for `Cc1cccc(OC(=O)c2sc3ncn(C)c(=O)c3c2C)c1` was “inactive”; that for `COc1cccc(N2C(=O)NC(=O)/C(=C/c3ccc([N+](=O)[O-])s3)C2=O)c1` was “inactive”.
The value for `CCCc1nnc(NC(=O)c2cc3ccccc3oc2=O)s1` was “inactive”; that for `CCc1ccc(OCC(=O)Nc2ccncc2)c(Br)c1` was “inactive”; that for `Cc1ccccc1C(=O)Nc1nnc(-c2ccco2)o1` was “inactive”.
On to `O=C(CCS(=O)(=O)c1ccccc1)Nc1nnc(-c2ccco2)o1`, for which the compound was called inactive.
In the case of `CC(C)(C)c1ccc(C(=O)Nc2nnc(C3=COCCO3)o2)cc1` it was “inactive”; in that of `CCOc1ccc(C(=O)Nc2nnc(C3=COCCO3)o2)cc1`, “inactive”.
The value for `O=C(Nc1nnc(C2=COCCO2)o1)c1ccc(Cc2ccccc2)cc1` was “inactive”; that for `Cc1ccsc1C(=O)OCC(=O)Nc1nnc(-c2ccccc2)o1` was “inactive”.
The value for `Cc1cc(C(=O)COc2cccc3cccnc23)c(C)n1C` was “inactive”.
In the case of `CN(O)/C=c1/ccc2c(n1)C(=O)C=CC=2`, the compound was classed as inactive.
`Cc1ccc(-c2cc(C(F)F)nc(S(C)(=O)=O)n2)cc1`: the compound was called inactive.
For the compound `CN1C(=O)NC(=O)/C(=C/c2ccc([N+](=O)[O-])s2)C1=O`, the compound was called inactive.
For the compound `CC1Cc2cc(/C=C3/SC(=S)NC3=O)ccc2O1` (configuration not stated), the compound was called inactive.
In the case of `COc1ccc(S(=O)(=O)N(C(C)=O)c2ccc(OC(C)=O)c3ccccc23)cc1[N+](=O)[O-]` it was “inactive”.
On to `Cc1ccccc1Nc1c(-c2ccccn2)nc2ccccn12`, for which the result was inactive.
The value for `O=C(CCN1CCOCC1)c1ccc(Br)cc1` was “inactive”; that for `O=c1[nH]c(O)c(/C=C2/C=CC(c3cc(Cl)ccc3Cl)=N2)c(=O)[nH]1` was “inactive”.
In the case of `CCOC(=O)C1(O)CC(C)=NN1C(=O)c1cccc(Br)c1` (configuration not stated) it was “inactive”.
In the case of `CCOC(=O)Cc1cc(=O)n2[nH]cc(-c3ccc(Cl)cc3)c2n1` it was “inactive”; in that of `CN(C)CCOc1nc(-c2ccccc2)nc2c1oc1ccccc12`, “inactive”.
On to `COc1ccc(CN2C(=O)/C(=C/c3ccncc3)SC2=S)cc1`, for which the outcome was inactive.
The value for `Cc1ccccc1OCC(=O)OCC(=O)c1ccc[nH]1` was “inactive”; that for `Cc1cc(CC(C)C)n(-c2nc3ccccc3c(=O)n2OCC(N)=O)n1` was “inactive”.
The value for `O=C1/C(=C/c2ccccn2)COc2ccccc21` was “inactive”; that for `Cc1ccc(OCC(=O)OCc2c(C)noc2C)cc1C` was “inactive”.
`COc1cc(N=c2ssnc2Cl)cc(OC)c1`: the call was inactive.
Take `COc1cc(OC)nc(-n2ncc(Br)c(Br)c2=O)n1`: the call was inactive.
In the case of `Cc1ccc(NC(=O)COCC(=O)Nc2ccc(C)cc2)cc1`, the call was inactive.
The value for `Cc1ccc(OCC(=O)Nc2ccc([N+](=O)[O-])cc2)cc1` was “inactive”.
In the case of `CC(=O)OCCN(C)c1cc(SC(C)C)c2nonc2c1[N+](=O)[O-]` it was “inactive”; in that of `CC(=O)OCCNc1cc(SCc2ccco2)c2nonc2c1[N+](=O)[O-]`, “inactive”.
Consider `Cc1cccc(Cc2cnc(NC(=O)C3=NCCN3)s2)c1`, for which the compound was called inactive.
In the case of `S=C1SCN(Cc2cccnc2)CN1Cc1ccccc1` it was “inactive”; in that of `O=C1N(c2ccc3c(c2)OCCO3)C(c2ccccc2)C1(F)F` (configuration not stated), “inactive”.
On to `COc1ccc(CNC(=O)c2cc3cccc(O)c3oc2=N)cc1`, for which the call was inactive.
The value for `Clc1ccc(CN2C3=NCCCN3c3ccccc32)cc1` was “inactive”; that for `COc1ccccc1NC(=O)C(=O)/C=C(\O)c1ccccc1` was “inactive”.
In the case of `COc1ccc(NC(=O)c2ccc(-c3ccc([N+](=O)[O-])cc3)o2)cc1OC` it was “inactive”; in that of `Cc1nnc(NC(=O)c2ccc3ccccc3c2)o1`, “inactive”; in that of `O=C(Nc1nnc(C2=COCCO2)o1)c1ccc(F)cc1`, “inactive”.
In the case of `CCCCCCOC(=O)C(C#N)c1nc2ccccc2nc1N1CCN(CC)CC1` (configuration not stated) it was “inactive”.
`CCCNC(=O)NC(=O)COc1ccc(-c2ccc(C#N)cc2)cc1`: the compound was called inactive.
The value for `Cc1cccc(OC(=O)c2ccc3nccnc3c2)c1` was “inactive”; that for `O=C1CC(=O)CC(c2ccccc2)C1` was “inactive”; that for `CCOC(=O)CN1NC2(CCCC(C)C2)NC1=S` (configuration not stated) was “inactive”.
The value for `CCOC(=O)COc1ccc2c(=O)c(-c3ccccc3)coc2c1` was “inactive”.
The value for `O=C(N/N=C/c1ccc(OC(=O)c2cccs2)cc1)c1ccccn1` was “inactive”.
Consider `O=c1oc(-c2ccccc2[N+](=O)[O-])nc2ccccc12`, for which the outcome was inactive.
Consider `CN(/N=C/c1ccc([N+](=O)[O-])o1)c1ccccc1`, for which the result was inactive.
In the case of `Nc1nc2ccccc2n1CCOc1ccc(Br)cc1` it was “inactive”; in that of `Cc1c(C(=O)NNC(=O)c2csc(N3CCOCC3)n2)oc2ccccc12`, “inactive”.
In the case of `O=C(N/N=C/C=C/c1cccc([N+](=O)[O-])c1)c1ccncc1` it was “inactive”; in that of `O=C(Nc1nccs1)c1cc2cc(Cl)ccc2oc1=O`, “inactive”.
In the case of `CCCCCn1nnc2c(=O)oc3ccccc3c21`, the outcome was inactive.
The value for `Cc1cc(=O)[nH]c(-n2nc(C)cc2C)n1` was “inactive”.
The value for `O=C(Nc1ccc(-c2nc3ccccc3c(=O)o2)cc1)c1ccco1` was “inactive”; that for `CC(C)Oc1ccc(CNC(=O)Oc2ccccc2)cc1` was “inactive”; that for `COc1ccc(C(C)NC(=O)CCc2ccccc2)cc1` (configuration not stated) was “inactive”.
With `COc1ccc(C(O)CNc2ccc(C)cc2)cc1` (configuration not stated), the call was inactive.
For the compound `Cc1cc(OCCOCCNCc2ccccc2)ccc1C(C)C`, the compound was called inactive.
In the case of `Cn1c(CNc2ccccc2O)nc2ccccc21` it was “inactive”.
Turning to `CCCCN1CCC(O)(c2ccccc2)C(C(=O)c2ccccc2)C1` (configuration not stated), the result was inactive.
`O=C(Nc1ccccc1F)c1ccc([N+](=O)[O-])s1`: the result was inactive.
The value for `CCOc1ccc(OCc2ccc(C(=O)OCc3ccccn3)o2)cc1` was “inactive”.
